Compound activity deposited in PubChem by Bradner/Qi Labs at DFCI.
CBX7 inh = CBX7 chromodomain binding inhibitors, primary screen, biochemical, AlphaScreen; Chromobox protein homolog 7 (Homo sapiens), O95931; AlphaScreen His6-CBX7 / biotin-H3K27me3 peptide binding; hits give low values; normalised signal (fraction of DMSO) (test concentration not listed); 1.1% of 66,000 active; in the data active = normalised signal below about 0.5
Target sequence (O95931 whole entry, looked up): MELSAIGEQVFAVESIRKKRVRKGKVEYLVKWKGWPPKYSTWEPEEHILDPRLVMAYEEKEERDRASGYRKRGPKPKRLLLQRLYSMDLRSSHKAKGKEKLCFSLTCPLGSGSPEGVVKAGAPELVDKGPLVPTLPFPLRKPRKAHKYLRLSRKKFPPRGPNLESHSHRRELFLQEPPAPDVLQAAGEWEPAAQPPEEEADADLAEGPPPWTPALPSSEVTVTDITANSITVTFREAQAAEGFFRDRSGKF
* hit, by the source's call; ! = a repeat was not active. Only a selection was taken, and hits are over-represented in it overall.

SMILES | CBX7 inh
COc1ccccc1Nc1nc(-c2ccc(C)cc2)nc2ccccc12 | 1.4
O=C(Nc1nnc(-c2cccs2)o1)c1ccc(S(=O)(=O)N2CCOCC2)cc1 | 0.71
Cc1ccc(Nc2nc(-c3ccccc3)cs2)cc1Cl | 0.72
COc1cccc(OCC(O)CN2CCC(C)CC2)c1 (stereo not drawn) | 0.98
CC(C)n1cnc2cc(NCc3nc4ccccc4n3C)ccc21 | 0.87
CC(O)c1ccc(NC(=O)c2cnn3c2NC(c2ccc(F)cc2)CC3C(F)(F)F)cc1 (stereo not drawn) | 1.1
CCC(C(=O)Nc1cccc(OC)c1)n1c(SCc2ccc(C)cc2)nc2ccncc21 (stereo not drawn) | 0.92
COc1ccc(CN(C)CCc2ccccn2)cc1OC | 0.47*
CCOC(=O)c1cnc2c(C)cccc2c1Nc1ccc(N(C)C)cc1 | 0.25*
O=C(Nc1nnc(-c2ccccc2Cl)o1)c1ccc(S(=O)(=O)N2CCCC2)cc1 | 0.89
COc1ccc(CNCCC(c2ccccc2)c2ccc3c(c2)OCO3)cc1 (stereo not drawn) | 0.9
O=C(Nc1nnc(-c2ccccc2Cl)o1)c1ccc(S(=O)(=O)N2CCOCC2)cc1 | 0.052*
CC(NC(=O)c1nnc(Cc2ccc(Cl)cc2)o1)c1ccccc1 (stereo not drawn) | 1.1
CC(=O)Nc1nc(C)c(-c2csc(Nc3ccc(O)cc3)n2)s1 | 0.89
Cc1cc(N2CCCCC2)nc2ccc(NC(=O)CCC(=O)N3CCCC(C)C3)cc12 (stereo not drawn) | 0.48*
COc1ccccc1NC(=O)NCc1ccccn1 | 0.86
CCOc1ccccc1Nc1nc(-c2ccccc2F)nc2ccccc12 | 1.8
CCCCCOc1ccc(NC(=O)c2cccc(C(=O)OC)n2)cc1 | 1
Cc1nc2ccc(C(=O)NCCCN(C)C)cc2nc1C | 0.98
O=C(CN1C(=O)c2ccccc2C1=O)Nc1nc(-c2ccc3c(c2)OCO3)cs1 | 1.1
c1ccc(CN2CCN(c3nc(-c4ccncc4)nc4ccccc34)CC2)cc1 | 0.95
O=C1CC(N2CCN(C(c3ccccc3)c3ccccc3)CC2)C(=O)N1c1ccc(Cl)c(C(F)(F)F)c1 (stereo not drawn) | 1.2
CCc1ccccc1Nc1cc(C(=O)NCCN2CCCC2)c2ccccc2n1 | 1.1
CCN1CCN(c2oc(COc3ccc(F)cc3)nc2C#N)CC1 | 0.94
Fc1cccc(Cl)c1-c1noc(-c2cc(-c3ccncc3)nc3ccccc23)n1 | 0.92
SMILES | CBX7 inh
Cc1cccc(C)c1NC(=O)CSc1nccn1Cc1ccccc1 | 0.95
CCOc1ccc(C(=O)Nc2c(C(=O)Nc3ccccc3F)oc3ccccc23)cc1 | 1
CCOc1cccc2sc(NC(=O)c3ccc(S(=O)(=O)N4CCCc5ccccc54)cc3)nc12 | 1.2
CCOC(=O)c1cc(-c2ccccc2)n(CCC(=O)N2CCc3ccccc32)c1C | 1.1
COc1ccc(-c2cc3nc(C)c(CCC(=O)Nc4cc(C)cc(C)c4)c(C)n3n2)c(OC)c1 | 1
CC1=Nc2cc(C(=O)NC(C)c3ccccc3)ccc2Sc2c(C)ccc(C)c21 (stereo not drawn) | 0.77
CCOC(=O)c1cnc2ccc(C)cc2c1Nc1cccc(C)c1 | 0.99
O=C(CSc1nc2ncccc2[nH]1)Nc1cccc(C(F)(F)F)c1 | 1
CC1CCN(S(=O)(=O)c2ccc3c(c2)N(CC(=O)Nc2ccc(Cl)cc2)C(=O)CO3)CC1 | 0.83
COc1cc(Nc2nc(-c3ccc(C4CCCCC4)cc3)cs2)c(OC)cc1Cl | 0.46*!
Clc1ccc(-c2csc(Nc3ccc4ccccc4c3)n2)cc1Cl | 0.59
COc1ccc(C(NC(=O)CCc2ccccc2)c2ccc3cccnc3c2O)cc1OC (stereo not drawn) | 0.039*
COc1ccc(-c2nnc(NC(=O)c3ccc(S(=O)(=O)N4CCOCC4)cc3)o2)cc1 | 0.52
O=S(=O)(Nc1nccs1)c1ccc(Nc2nnc(-c3ccccc3)c3ccccc23)cc1 | 0.046*
CCOC(=O)c1[nH]cnc1C(=O)Nc1ccc(OC)cc1 | 0.066*
CC1CCN(Cc2cc(Cl)c(O)c3ncccc23)CC1 | 0.0029*
COc1ccc2c(c1)CCc1c(C(=O)Nc3ccc(F)cc3F)noc1-2 | 1
c1ccc(-c2nnc3sc(-c4cnccn4)nn23)cc1 | 1
COc1ccc(C(=O)Nc2nnc(-c3cccc(C)c3)o2)cc1OC | 0.018*
COc1ccccc1OCc1nc(C#N)c(NCCc2ccccc2)o1 | 0.92
CCC1CCCCN1S(=O)(=O)c1ccc(C(=O)Nc2nnc(C3CC3)o2)cc1 (stereo not drawn) | 0.75
Cc1ccc(Nc2nc(-c3c(C)nc4sccn34)cs2)c(C)c1 | 0.42*!
Cc1ccc(S(=O)(=O)C2(C(=O)N3CCC(Cc4ccccc4)CC3)CC2)cc1 | 0.89
Clc1ccc2nc(-c3ccccn3)c(Nc3ccc4c(c3)OCCO4)n2c1 | 0.15*
